# Measured values as given in PubChem BioAssay (NCATS).
# Inconclusive results are not listed. A call without a number means that no potency is given here. The source holds several records for some structures; these can differ, active in one and inactive in another. Values without a mark were called inactive. Calls of active or inactive are those of the source. The call rests on the fitted dose curve; in most records, active means well fitted inhibition curve with a large enough effect; inconclusive means small, poorly fitted or top-dose-only effect; inactive means no such curve, though single readings can be large or run the other way.
# Assay: Primary qHTS for small molecule stabilizers of the endoplasmic reticulum resident proteome: Secreted ER Calcium Modulated Protein (SERCaMP) assay (AID 1508630)
# Settings: SH-SY5Y GLuc-SERCaMP (Gaussia luciferase released on ER calcium loss) secretion, thapsigargin, luminescence; series mostly up to 38.4 µM
# Text: Assay Provider: Brandon K. Harvey Ph.D.
# National Institute on Drug Abuse, National Institutes of Health, Baltimore, MD
# Endoplasmic reticulum (ER) dysregulation is associated with human pathologies including neurodegenerative, cardiovascular, muscular, and diabetic conditions. Maintenance of ER calcium is critical for functions of the ER and its depletion can lead to loss of ER resident proteins, in a process termed exodosis. Therapeutic compounds capable of attenuating the redistribution of ER proteins under pathological conditions may slow or stop disease progression. To identify such compounds, we performed a quantitative high-throughput screen (qHTS) using the SERCaMP assay, which monitors secretion of ER resident proteins triggered by calcium depletion.
# SERCaMP was initially developed as a reporter of ER calcium homeostasis using a Gaussia luciferase with a modified signal peptide and carboxy-terminus (GLuc-SERCaMP), modifications that confer secretion of the reporter in response to ER calcium depletion (Henderson et al., 2014). The assay was used to screen 9,501 compounds, including a collection of drugs approved by the FDA (US), EMA (EU), NHI (Japan), and HC (Canada) regulatory agencies (Huang et al., 2011). Since the SERCaMP reporter reflects the exodosis phenomenon (Trychta et al., 2018a), compounds identified in the screen have the potential to prevent exodosis by different mechanisms such as stabilizing ER calcium or augmenting ERS retrieval.
# 1. Henderson, M.J., Wires, E.S., Trychta, K.A., Richie, C.T., and Harvey, B.K. (2014). SERCaMP: a carboxy-terminal protein modification that enables monitoring of ER calcium homeostasis. Mol Biol Cell 25, 2828-2839.
# 2. Huang, R., Southall, N., Wang, Y., Yasgar, A., Shinn, P., Jadhav, A., Nguyen, D.T., and Austin, C.P. (2011). The NCGC pharmaceutical collection: a comprehensive resource of clinically approved drugs enabling repurposing and chemical genomics. Sci Transl Med 3, 80ps16.
# 3. Trychta, K.A., Back, S., Henderson, M.J., and Harvey, B.K. (2018a). KDEL Receptors Are Differentially Regulated to Maintain the ER Proteome under Calcium Deficiency. Cell Rep 25, 1829-1840 e1826.
# SEQUENCE No. (1, 2, 3, etc.); […] (e.g., Cells, Incubation, Reagent, etc.); VALUE and DESCRIPTION.
# 1; Reagent; 5 uL; 1000 SH-SY5Y cells per wells
# 3; Compound; 23 nL; Control inhibitor / compound library
# 5; Reagent; 100 nM; Thapsigargin
# 7; Reagent; 1 uL; 0.5x coelenterazine
# 8; Detection; Luminescence; ViewLux imaging system
# NOTES (numbers refer to sequence above)
# 1; SH-SY5Y human neuroblastoma cells stably expressing GLuc-SERCaMP (SH-SY5Y-GLuc-ASARTDL) cells were seeded in 1,536 well white tissue culture treated plates (Corning, Cat# 7464) in DMEM-high glucose-sodium pyruvate (ThermoFisher Scientific, Cat #10569) supplemented with 10% bovine growth serum (Hyclone), 10 U/ml penicillin (Gibco), 10 ug/ml streptomycin (Gibco), and 20 mM HEPES.
# 2; Assay plates were incubated for 5 hour at 37C in a humidified incubator containing 5% CO2.
# 3; qHTS libraries (23 nl, final concentrations of 1.53 uM, 7.67 uM, 38.3 uM) or controls (neutral control: DMSO, positive control: dantrolene) were added using a Kalypsis pin-tool Robotic System equipped with 1536 pinheads.
# 4; Cells were then incubated for 16 hours at 37C, 5% CO2.
# 5; Thapsigargin was added at 100 nM to deplete ER calcium stores.
# 6; Cells were incubated for 4 hour (37 °C, 5% CO2)
# 7; Gaussia luciferase in the medium was measured by adding 1 ul of 0.5x coelenterazine (final concentration 0.07x) prepared in Gaussia Luciferase Glow Assay Buffer (Pierce), without addition of the Cell Lysis Buffer Reagent.
# 8; Luminescence was measured using a ViewLux […] CCD imaging system (Perkin Elmer) equipped with clear filters. […] The same controls were also used for the calculation of the Z' factor, a measure of assay quality control, as previously described (Zhang et al., 1999). […]
# Potency means the concentration at half of the fitted maximal effect.
SMILES,"activity change, negative = inhibition",Potency
CCCCC/C=C\C/C=C\CCCCCCCC(N)=O,-21% [at 3.88 µM],
CCCCC/C=C\C=C\[C@H](O)CCCCCCCC(=O)O,2.02% [at 0.478 µM],
Cn1cnc2c(NC3CCCC3)ncnc21,,inactive
c1ccc2sc(N3CCN(Cc4ccc5c(c4)OCO5)CC3)nc2c1,,inactive
NC(C(=O)O)c1cc(O)c(Cl)c(O)c1 (stereo not given),,inactive
CNC(=O)[C@H]1O[C@H](n2cnc3c(NCc4cccc(I)c4)nc(Cl)nc32)[C@@H](O)[C@@H]1O,,inactive
CCC(C)(C)C(=O)O[C@@H]1C[C@@H](C)C=C2C=C[C@H](C)[C@H](CC[C@@H]3C[C@@H](O)CC(=O)O3)[C@H]21,,inactive
O=[N+]([O-])c1ccc2cn[nH]c2c1,,inactive
N[C@H](Cc1ccc(Cl)cc1)C(=O)O,,inactive
OCCOCCN1CCN(Cc2cccc(Oc3ccccc3)c2)CC1,,inactive
Nc1nc(NCCc2ccc(O)cc2)nc2nc(-c3ccco3)nn12,,inactive
N[C@H](C(=O)O)c1nn[nH]n1,,inactive
C[C@@H](Cc1ccccc1)Nc1ncnc2c1ncn2[C@@H]1O[C@H](CO)[C@@H](O)[C@H]1O,,inactive
NC(C(=O)O)[C@H](O)C(=O)O (stereo not given in full),,inactive
O[C@@H](c1ccccc1)C1CCN(CCc2ccccc2)CC1,,inactive
NCC(O)COc1cccc2ccccc12 (stereo not given),,inactive
Cc1ccc(-c2nn(CC(C)(C)C)c3ncnc(N)c23)cc1,,inactive
N[C@@H](C(=O)O)c1ccc(P(=O)(O)O)cc1,,inactive
CC(C)C(NS(=O)(=O)c1ccc(-c2ccc(Br)cc2)cc1)C(=O)O (stereo not given),,inactive
C=CC1=C(C)C2=NC1=CC1=NC(=CC3=NC(=CC4=NC(=C2)C(C)=C4CCC(=O)O)C(CCC(=O)O)=C3C)C(C=C)=C1C.[Zn],,inactive

SMILES,"activity change, negative = inhibition",Potency
CSCC[C@H](NC(=O)[C@H](Cc1ccccc1)NC[C@@H](NC[C@@H](N)CS)C(C)C)C(=O)O,,inactive
Fc1cccc(/C=N\N=C/c2cccc(F)c2)c1,,inactive
CN(CCc1ccc(Cl)c(Cl)c1)CCN1CCCC1,,inactive
CN[C@@H]1[C@H](O)[C@H](O[C@@H]2[C@H](O)[C@@H](O[C@H]3O[C@H]([C@@H](C)NC)CC[C@H]3N)[C@@H](N)C[C@H]2N)OC[C@]1(C)O,,inactive
CC1=C(/C=C/C(C)=C\C=C\C(C)=C\C(=O)O)C(C)(C)CCC1,,inactive
CC[C@@H](C)[C@@H](CO[C@@H](Cc1ccccc1)C(=O)N[C@@H](CCS(C)(=O)=O)C(=O)OC(C)C)NC[C@@H](N)CS,,inactive
CCCCC/C=C\C/C=C\CCCCCCCC(=O)NCC(=O)O,-10.8% [at 3.88 µM],
O=C(O)[C@@H]1CN[C@@H](C(=O)O)C1,,inactive
CC(=O)O[C@H](CC(=O)O)C[N+](C)(C)C,,inactive
CCCCCCCC/C=C\CCCCCCCC(N)=O,,inactive
N[C@@H]1CCN(O)C1=O,,inactive
CNC(=O)[C@H]1O[C@@H](n2cnc3c(N)ncnc32)[C@H](O)[C@@H]1O,,inactive
CCCCCCCCCCCCC/C=C/[C@@H](O)[C@@H](N)CO,-29.5% [at 3.88 µM],1120 nM (active)
c1ccc(-c2n[nH]c3c2oc2ccccc23)cc1,,inactive
C[C@@](N)(C(=O)O)[C@@H]1C[C@@H]1C(=O)O,,inactive
Cc1cc(Cn2cnc3c2C[C@@H](C(=O)O)N(C(=O)C(c2ccccc2)c2ccccc2)C3)ccc1N(C)C,,inactive
COc1cccc2c1C(=O)c1c(O)c3c(c(O)c1C2=O)C[C@@](O)(C(=O)CO)C[C@@H]3O[C@@H]1C[C@H](N)[C@H](O)[C@H](C)O1,,inactive
CC(C)ON(CC(=O)NO)S(=O)(=O)c1ccc(-c2ccccc2)cc1,,inactive
CCCCC[C@H](O)/C=C/[C@@H]1[C@@H](C/C=C\CCCC(=O)O)[C@@H](O)C[C@@H]1O,-25.7% [at 3.88 µM],
